# Compounds with a hit are over-represented: about 19% of the library has one in this group of screens.
# TGFb inhibitor = blocks TGF-b signaling; AID 588855; Potency, µM (doses to about 46.1 µM), for the others: at the top dose activity, negative = inhibition, usual class: inhibitors; HepG2 CAGA-GFP TGF-b/SMAD3 reporter, GFP fluorescence, 18 h; TGF-beta stimulated, 500 pg/mL final; 410,000 compounds, 1.2% hits; note: potency is the fitted concentration of half-maximal effect; % is set by controls: 0 for no effect and ±100 for the full control effect; nearly all actives have a fitted effect of over 65% in size
#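 Using HEPG2 CAGA-GFP reporter cells at 1000 cells/well, we pinned test compounds, stimulated with recombinant TGF-beta (500 pg/mL final) and measured total well GFP after 18 h.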
# TDP1 cell noCPT = qHTS for Inhibitors of human tyrosyl-DNA phosphodiesterase 1 (TDP1): qHTS in cells in absence of CPT | DT40 Tdp1-/- hTDP1 cells, no CPT, ATP luminescence, 48 h | Potency, µM (titrated, usually from 46.2 µM), for inactives: at the top dose activity change, negative = growth inhibition, actives largely listed as inhibitors | 420,000 compounds, 15% hits | AID 686978, 2013; note: potency is the fitted concentration of half-maximal effect; % is set by controls: 0 for no effect and ±100 for the full control effect; nearly all actives have a fitted effect of over 55% in size
#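 Growth of hTDP1-complemented DT40 Tdp1-knockout cells is measured by ATP luminescence after at least 48 hr compound exposure at 37 °C, with DMSO substituting for the 20 nM CPT used in the parallel screen.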
# ASM inhibitor = blocks human secretory acid sphingomyelinase | Potency, µM (top dose mostly 57.5 µM), for the others: at the highest dose activity change, negative = inhibition, most hits filed as inhibitors | 340,000 compounds, 0.006% hits | P17405 | AID 504937 | placental ASM, HMU-PC fluorogenic substrate, 60 min; note: potency is the fitted concentration of half-maximal effect
# Target sequence (P17405 47-631 limits assumed): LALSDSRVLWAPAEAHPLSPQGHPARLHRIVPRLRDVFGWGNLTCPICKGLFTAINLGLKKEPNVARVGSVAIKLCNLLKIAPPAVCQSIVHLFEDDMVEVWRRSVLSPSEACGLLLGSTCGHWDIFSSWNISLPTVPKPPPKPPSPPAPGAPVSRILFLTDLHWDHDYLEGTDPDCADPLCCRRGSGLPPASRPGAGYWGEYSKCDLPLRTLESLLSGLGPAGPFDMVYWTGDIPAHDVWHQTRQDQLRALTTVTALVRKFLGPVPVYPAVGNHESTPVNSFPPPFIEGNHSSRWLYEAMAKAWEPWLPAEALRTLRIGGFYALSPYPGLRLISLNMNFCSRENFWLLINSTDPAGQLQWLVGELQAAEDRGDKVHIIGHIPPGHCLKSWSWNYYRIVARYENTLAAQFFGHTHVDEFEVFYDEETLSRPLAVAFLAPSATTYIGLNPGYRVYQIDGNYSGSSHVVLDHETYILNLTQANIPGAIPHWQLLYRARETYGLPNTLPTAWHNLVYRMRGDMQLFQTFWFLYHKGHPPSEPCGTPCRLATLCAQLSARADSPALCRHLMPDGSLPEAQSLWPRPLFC
#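 Human placenta-derived ASM preincubated with compound 10 min at room temperature, then reacted with 9 uM (final) fluorogenic HMU-PC substrate for 60 min at 37 C. Stop solution raises pH to 10; fluorescence read at Ex 386/Em 447 nm.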
# IL-1B inflam inh = blocks inflammasome-driven IL-1 beta release; 360,000 compounds, 4.7% hits; activity change, % at 57.5 µM; THP-1 LPS/ATP IL-1B secretion, AlphaLISA, 16 h; hits give low values; AID 743279; in the data active = activity change below about -50%; inconclusive = mostly about -30% to -49%; note: % is set by controls: 0 for no effect and ±100 for the full control effect
#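 Secreted IL-1B measured by AlphaLISA bead assay after 16 h compound exposure of THP-1 cells; compounds (final up to 57.5 uM) added 1 h before LPS (250 ng/mL) and ATP (1.25 mM) stimulation; lower signal means less secretion.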
# DT40 TDP1 CPT = growth inhibition of DT40 Tdp1-/-;hTDP1 cells with camptothecin (screen for TDP1 inhibitors); chicken DT40 Tdp1-/-;hTDP1 cells + 20 nM CPT, ATP luminescence, 48 h; Potency, µM (highest dose often 46.2 µM), for the others: at the highest dose activity change, negative = growth inhibition, usual class: inhibitors; 420,000 compounds, 12% hits; note: potency is the fitted concentration of half-maximal effect; % is set by controls: 0 for no effect and ±100 for the full control effect; nearly all actives have a fitted effect of over 55% in size
#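 Chicken DT40 Tdp1-/- cells complemented with human TDP1, 400 cells/well, exposed to compounds plus 20 nM camptothecin for at least 48 h at 37 C; viability read as ATP content by CellTiter-Glo luminescence.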
# HepG2 tox = kills HepG2 cells in TGF-b inhibitor counter-screen | 410,000 compounds, 0.76% hits | Potency, µM (doses to about 46.1 µM), without a hit: top-dose activity change, negative = cytotoxicity, hits mostly cytotoxic | HepG2 CAGA-GFP viability, ATP luminescence, 18 h; note: potency is the fitted concentration of half-maximal effect
#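 HepG2 CAGA-GFP cells (1000/well, DMEM with 1% FBS) received compound, then TGF-beta at 500 pg/mL final, and were incubated 18 hours at 37 degrees C. Viability was read by CellTiter-Glo luminescence. Media-only wells were set as complete cell-killing and DMSO as no toxicity.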
# Starred values were filed as active, the others as inactive; ? = inconclusive; nt = no result shown. Unless noted, calls come from the whole dose curve; as a rule, active = well fitted curve in the direction sought with a large enough effect; inconclusive = small, poorly fitted or top-dose-only effect, or another doubt; inactive = no such curve, though single readings can be large; an effect the other way counts as inactive or inconclusive.
SMILES,TGFb inhibitor,TDP1 cell noCPT,ASM inhibitor,IL-1B inflam inh,DT40 TDP1 CPT,HepG2 tox
O=C1c2ccccc2C(=O)C1c1ccc2ccccc2n1,43%,26µM*,-12%,-3,6.3µM*,-16%
O=[N+]([O-])c1cc(Cl)cc(C2=NCCN2)c1,-25%,?,8%,6,18µM*,-25%
CCc1ccc(-c2[nH]nc3nc(-c4ccc(OC)cc4)cc(C(=O)NCCc4ccc(OC)c(OC)c4)c23)cc1,10µM*,-30%,nt,nt,?,-62%
Cn1nc(C(=O)Nc2cccnc2)c2ccccc2c1=O,27%,?,-3%,-16,?,1%
CCOc1ccc(Br)cc1C(=O)Nc1ccc(C(=O)NCC(C)C)cc1,-6%,?,-3%,-13,10µM*,-31%
Cc1cc([N+](=O)[O-])cc2c1NC(=O)C2(O)N1CCOCC1 (configuration not stated),-7%,-19%,-1%,0,?,-5%
CC(=O)c1ccc(N2CCN(C(=O)C3CCCN(c4ncnc5c4nc4n5CCCCC4)C3)CC2)cc1 (configuration not stated),1%,15µM*,0%,0,15µM*,-13%
CCOC(=O)C1CCN(C(=O)Cn2ncc3c4ccccc4n(Cc4ccccc4)c3c2=O)CC1,?,7.3µM*,nt,nt,8.2µM*,-31%
COC(=O)c1sc2nc(C)nc(SCC(=O)Nc3sccc3C(N)=O)c2c1C,-10%,16µM*,-5%,5,18µM*,-10%
COC(=O)C1CCN(c2nc3ccccc3nc2C(C#N)C(=O)OCC(C)C)CC1 (configuration not stated),-12%,12µM*,-5%,-4,23µM*,-3%
CCOc1ccc(S(=O)(=O)Nc2cccc(-c3ccc(N4CCCCCC4)nn3)c2)cc1,0%,?,0%,-22,?,0%
CCn1c(=O)c2sccc2n2c(CCC(=O)Nc3cc(C)cc(C)c3)nnc12,-8%,-3%,nt,nt,-1%,10%
Cc1ccccc1OCC(O)Cn1c(Br)nc2c1c(=O)n(C)c(=O)n2C (configuration not stated),-10%,?,-3%,49,?,-1%
OC(COc1ccc2ccccc2c1Br)Cn1ccnc1 (configuration not stated),-22%,21µM*,2%,-25,?,-3%
COc1cc2[nH]c(=O)n(CCCCCC(=O)N3CCN(c4ccccc4)CC3)c(=O)c2cc1OC,-19%,16µM*,-1%,-14,21µM*,-8%
O=C(O)[C@H]1[C@H]2C[C@H]3c4[nH]c5ccccc5c4CCN3C[C@@H]2CC[C@@H]1O,nt,13µM*,nt,nt,11µM*,nt
S=c1ncc2n[nH]nc2[nH]1,2%,1%,nt,nt,6%,-51%
Cc1ccc(SC[C@H](C)CN2CC[C@H](C)CCC2=O)cc1,-30%,18µM*,0%,22,13µM*,-27%
COCC(O)CNc1ccccc1 (configuration not stated),-8%,-18%,7%,0,1%,6%
CC(C)C(NC(=O)c1ccccc1NC(=O)c1ccco1)C(=O)NNC(=O)c1ccncc1 (configuration not stated),0%,0%,2%,9,15%,-42%
Cc1c(-c2ccc(OCCN3CCCCC3)cc2)c(=O)oc2ccc3ccccc3c12,9%,-20%,nt,28,10%,2%
COc1cccc(CN2CCN(CC(=O)NCCc3ccccc3)CC2)c1,0%,9%,-1%,-3,-17%,1%
Cc1c(Cl)cccc1N=C1SCCN1C(=O)CN1C(=O)NC2(CCCC2)C1=O,?,18µM*,-3%,-14,?,-12%
Cc1ccc(C(=O)N2CCn3c4c(c5cc(C)ccc53)CCCC42)cc1 (configuration not stated),?,?,nt,nt,?,-10%

# Screening results deposited in PubChem BioAssay by National Center for Advancing Translational Sciences (NCATS).
